CYP2C9 activ – human CYP2C9 activators, primary screen, biochemical, luminescence; activation factor at 5 µM; AID 1024, 2008; recombinant CYP2C9, luciferin-H conversion; stronger effect = higher value; factor 1 = untreated enzyme, 0 = blocked; actives 1.4% (n = 96,000);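 active = activation factor of 2 or more for CYP2C9 at a 5 µM dose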;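 note: 0 = sulfaphenazole-blocked wells and 1 = vehicle-only wells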
Target sequence (P11712 whole entry, looked up): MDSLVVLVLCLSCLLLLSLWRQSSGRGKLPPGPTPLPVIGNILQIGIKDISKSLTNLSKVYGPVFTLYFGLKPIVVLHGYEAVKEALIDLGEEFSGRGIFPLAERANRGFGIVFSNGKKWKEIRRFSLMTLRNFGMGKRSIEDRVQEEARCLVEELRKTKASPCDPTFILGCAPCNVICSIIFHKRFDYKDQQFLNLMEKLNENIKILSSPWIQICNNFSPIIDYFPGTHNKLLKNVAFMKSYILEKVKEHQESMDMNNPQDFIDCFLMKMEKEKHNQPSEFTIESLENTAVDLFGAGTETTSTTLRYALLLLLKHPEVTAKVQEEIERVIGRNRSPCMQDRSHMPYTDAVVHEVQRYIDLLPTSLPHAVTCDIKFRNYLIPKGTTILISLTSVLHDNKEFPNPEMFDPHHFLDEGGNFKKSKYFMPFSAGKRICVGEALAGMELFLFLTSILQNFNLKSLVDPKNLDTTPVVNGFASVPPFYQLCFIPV
CYP2C19 inhib – blockers of cytochrome P450 2C19 activity – biochemical, luminescence, ADME assay, primary screen; P33261; CYP2C19 Supersomes, luciferin-H EGE luminescence, 30 min; inhibition, % at 5 µM; actives 21% (n = 96,000); AID 778, 2007;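 active = CYP2C19 inhibition above a set limit at 5 µM in the primary screen, cut at about 50% in these data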;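 note: plate controls were negative control wells for no effect and 2.5 mM tranylcypromine positive control for full effect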
sEH inh – soluble epoxide hydrolase inhibitors, primary screen, biochemical, human sEH; AID 707, 2007; Bifunctional epoxide hydrolase 2 (Homo sapiens), P34913; actives 0.34% (n = 91,000); recombinant human sEH enzymatic activity assay; inhibition, % at 2 µM; in the data active = inhibition above about 80%
sEH activator – soluble epoxide hydrolase activators, primary screen, biochemical, human sEH. purified human sEH enzymatic activity, activator screen. Bifunctional epoxide hydrolase 2 (Homo sapiens), P34913. AID 717, 2007. actives 0.04% (n = 91,000). activation, % at 2 µM; in the data active = activation above about 37%
CYP2C19 act – human CYP2C19 activators, primary screen, biochemical, luminescence; recombinant CYP2C19, luciferin-H EGE luminescence; stronger effect = higher value; 0 = fully inhibited enzyme, 1 = untreated enzyme; Cytochrome P450 2C19 (Homo sapiens), P33261; 96,000 tested, under 10 active; activation factor at 5 µM;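 active = activation factor of at least 2 at 5 µM in the primary screen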;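 note: 0 = wells with 2.5 mM tranylcypromine and 1 = vehicle-only wells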
CYP2C9 inhib – blockers of cytochrome P450 2C9 activity – biochemical, luminescence, ADME assay, primary screen; P11712; CYP2C9 Supersomes, luciferin-H conversion; inhibition, % at 5 µM; actives 20% (n = 96,000);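 active = blocking of liver enzyme CYP2C9 beyond about 50% at 5 µM, limit read from the data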
Numbers without * were called inactive; nt = no result given. Compounds with a hit are over-represented: about 27% of the library has one in this group of screens.

SMILES | CYP2C9 activ | CYP2C19 inhib | sEH inh | sEH activator | CYP2C19 act | CYP2C9 inhib
O=C(CN1C(=O)c2cccc3cccc1c23)Nc1cccnc1 | nt | nt | -5 | 4 | nt | nt
Nn1c(SCC(=O)Nc2ccc(S(=O)(=O)N3CCCC3)cc2)nnc1C(F)(F)F | 0.9 | -7 | -9 | 8 | 1.1 | 12
Cc1nn(Cc2c(F)c(F)c(F)c(F)c2F)c(C)c1NC(=O)c1cccc(COc2ccc(Cl)cc2)c1 | 0.9 | 10 | 4 | -4 | 0.9 | 13
O=C(CCS(=O)(=O)c1ccc(Br)s1)N1CCc2ccccc21 | 1.5 | 24 | 4 | -4 | 0.8 | -48
CCOC(=O)N1CCN(C(=O)Cc2ccc(Cl)cc2)CC1 | 0.4 | 54* | nt | nt | 0.5 | 64*
O=C(c1ccco1)N1CCN(S(=O)(=O)c2ccc(Oc3ccccc3)cc2)CC1 | 0.2 | 54* | -16 | 13 | 0.5 | 84*
Cn1ncc(N=Cc2ccc([N+](=O)[O-])cc2)c1C(=O)N1CCOCC1 | 1.3 | -26 | -3 | 5 | 1.3 | -33
O=C(NCCC1=CCCCC1)c1ccc(Cl)c(S(=O)(=O)N2CCOCC2)c1 | 0.4 | 51* | 94* | -94 | 0.5 | 60*
CCOc1ccc(OCCOc2ncnc3ccccc23)cc1 | 0.9 | 34 | 1 | -2 | 0.7 | 12
COc1ccc(-c2[nH]ncc2/C=N\NS(=O)(=O)c2ccccc2)cc1OC | 0.3 | 43 | -3 | 1 | 0.6 | 71*
CN1CCN(S(=O)(=O)c2ccc(Br)c3nsnc23)CC1 | 1.2 | 24 | -16 | 13 | 0.8 | -17
CC(C)(C)n1ncc2c(=O)n(CC(=O)Nc3ccc4c(c3)OCCO4)cnc21 | 0.9 | -7 | 1 | -4 | 1.1 | 15
CCOC(=O)C1=C(C)NC(=O)NC1c1ccc2c(c1)OCCO2 (stereo not given) | 0.8 | 25 | -7 | 4 | 0.8 | 22
CCCC(=O)N1CCN(c2ccc(NC(=O)c3ccc(Br)o3)cc2)CC1 | 0.8 | 2 | 20 | -16 | 1 | 15
Cc1cccn2cc(-c3ccc(S(=O)(=O)N4CCOCC4)cc3)nc12 | 1.1 | 12 | nt | nt | 0.9 | -8
CCCc1ccc(-c2cc(C(=O)NN3CCOCC3)c3ccccc3n2)cc1 | 0.1 | 39 | -15 | 13 | 0.6 | 87*
NS(=O)(=O)c1ccc(S(=O)(=O)NCCc2ccccc2)cc1 | 0.9 | 85* | -2 | 2 | 0.2 | 12
CCC(=O)N(Cc1cc(=O)[nH]c2ccccc12)c1cccc(C)c1 | 0.7 | 16 | nt | nt | 0.8 | 27
C=CCn1c(SCC(=O)N2CCc3ccccc3C2)nc2ccccc2c1=O | 0.1 | 74* | -9 | 8 | 0.3 | 95*
CCOc1ccccc1NC(=O)c1ccc(F)c(S(=O)(=O)N2CCC3(CC2)OCCO3)c1 | 0.4 | 58* | -3 | 5 | 0.4 | 58*
O=C(CSc1nc2ccccc2s1)Nc1nccs1 | 0.8 | 53* | -12 | 15 | 0.5 | 19
CCOC(=O)C(C)Sc1ncc(OC)c(Sc2ccc(Cl)cc2)n1 (stereo not given) | 0.2 | 45 | nt | nt | 0.5 | 83*
COc1ccc(C(c2sc3nc(C)nn3c2O)N2CCc3ccccc3C2)cc1 (stereo not given) | 0.7 | 47 | nt | nt | 0.5 | 27
CC1C(=O)C(C)C(c2ccco2)NC1c1ccco1 (stereo not given) | 1.3 | 94* | nt | nt | 0.1 | -29
CCOC(=O)C1=C(C)NC2=C(C(=O)CCC2)C1c1coc2ccccc2c1=O (stereo not given) | 0.3 | 65* | 2 | -4 | 0.4 | 68*
SMILES | CYP2C9 activ | CYP2C19 inhib | sEH inh | sEH activator | CYP2C19 act | CYP2C9 inhib
Cc1cc(Nc2ccc(C)c(C)c2)n2nc(C)nc2n1 | 0.5 | 25 | nt | nt | 0.7 | 52*
Cc1cc(C)nc(NS(=O)(=O)c2ccc(NC(=O)COc3ccccc3)cc2)n1 | 0.8 | 0 | -10 | 10 | 1 | 18
O=C(CSc1nc2cc(S(=O)(=O)N3CCOCC3)ccc2o1)NC1CCCc2ccccc21 (stereo not given) | 0.4 | 74* | -4 | 9 | 0.3 | 60*
CN1CCN(S(=O)(=O)c2ccc(-c3noc(C4CCN(S(C)(=O)=O)CC4)n3)cc2)CC1 | 1.1 | -5 | -4 | 4 | 1.1 | -9
CC1(C(=O)Nc2nnc(SCc3ccccc3)s2)Cc2ccccc2C(=O)O1 (stereo not given) | 0.2 | 15 | 4 | -6 | 0.9 | 79*
Cc1ccc(-c2cc(C(F)(F)F)n3ncc(C(=O)NCc4ccco4)c3n2)cc1 | 0.5 | 32 | -13 | 12 | 0.7 | 54*
Cc1nn(C(C)C(=O)NCc2ccccc2Cl)c(=O)c2c1sc1ccccc12 (stereo not given) | 0 | 88* | -10 | 9 | 0.1 | 97*
Cc1nc2ccccc2cc1OCc1ccccc1 | 0.4 | 26 | 3 | -3 | 0.7 | 65*
OCCOc1nnnn1-c1ccccc1 | 0.9 | -3 | -10 | 13 | 1 | 10
O=C(NCc1ccccn1)c1cc(-n2cnnc2)ccc1Cl | 1 | 10 | 6 | -1 | 0.9 | 3
CCOc1ccccc1OCCCOc1ccc(C)cc1Br | 1 | 26 | 2 | 0 | 0.7 | -1
Cc1cc(C(=O)OC2CCOC2=O)c2ccccc2n1 (stereo not given) | 1 | 8 | nt | nt | 0.9 | 4
CCOC(=O)C1=C(C)N=c2s/c(=C3\C(=O)Nc4ccccc43)c(=O)n2C1c1ccc2c(c1)OCO2 (stereo not given) | 0.4 | 11 | -6 | 3 | 0.9 | 59*
O=C(CN(c1ccc(F)cc1)S(=O)(=O)c1ccc2c(c1)OCCO2)Nc1ccccc1 | 0.4 | 29 | -18 | 21 | 0.7 | 65*
Cc1ccc(-c2cnc(NC(=O)c3cccc(Br)c3)s2)c(C)c1 | 0.7 | -3 | -7 | 10 | 1 | 33
COc1cccc(C(=O)N(c2ccc(OC)cc2OC)C2C=CS(=O)(=O)C2)c1 (stereo not given) | 0.8 | 28 | -3 | 4 | 0.7 | 20
Oc1ccc(Br)cc1/C=N/N1CCN(Cc2ccccc2)CC1 | 1.1 | 2 | -8 | 6 | 1 | -10
CC1(C)NC(=O)N(CCSc2ccc(Cl)cc2)C1=O | 0.5 | 93* | 12 | -12 | 0.1 | 50*
O=c1cc(-c2ccccc2)nc2nc(-c3ccccc3)[nH]n12 | 0.4 | -1 | -15 | 15 | 1 | 59*
Cc1ccc(NC(=O)c2cc(S(=O)(=O)N3CCCCC3)ccc2N2CCOCC2)cc1F | 0.3 | -7 | 0 | 3 | 1.1 | 68*
Cc1cc(C)n2nc(SCc3nc4ccccc4[nH]3)nc2n1 | 0.8 | 71* | 4 | -5 | 0.3 | 20

Assay outcomes: PubChem BioAssay, several laboratories
